# Assay results from PubChem BioAssay (EPA / NIEHS).
# Values joined by “and” are separate entries in the source; they are usually repeats but may differ in a detail not shown here. Equal entries are not always repeated. Results filed as inconclusive are left out. Some structures have more than one record in an assay (separate samples or runs), and their calls can disagree. Active and inactive are the calls of the source. How the source made its calls: active means hit-call score of the fitted dose curve at least 0.9, where 1 is the maximum; inconclusive means response in the unintended direction; inactive means score below 0.9.
# Biological target: Cellular tumor antigen p53 (Homo sapiens) (UniProt P04637)
# Sequence (P04637 whole entry, looked up): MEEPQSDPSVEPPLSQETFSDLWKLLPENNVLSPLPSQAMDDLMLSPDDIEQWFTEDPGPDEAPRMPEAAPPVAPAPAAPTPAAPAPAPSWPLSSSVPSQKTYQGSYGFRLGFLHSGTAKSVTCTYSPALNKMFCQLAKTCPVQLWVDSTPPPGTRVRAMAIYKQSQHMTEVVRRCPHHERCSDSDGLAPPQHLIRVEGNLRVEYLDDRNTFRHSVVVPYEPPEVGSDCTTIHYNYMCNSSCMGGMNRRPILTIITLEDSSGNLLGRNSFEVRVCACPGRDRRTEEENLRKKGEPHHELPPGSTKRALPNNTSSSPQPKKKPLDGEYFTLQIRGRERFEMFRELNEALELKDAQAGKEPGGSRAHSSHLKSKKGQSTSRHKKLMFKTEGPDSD
# Test: TOX21_p53_BLA_p4_ratio: Tox21 HCT-116 p53 Agonism Beta-lactamase Assay, Ratio, Phase 4 (AID 2283601)
# In short: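 HCT-116 p53 beta-lactamase reporter cells (4000/well) preincubated 5 h, then compound (217-fold dilution of DMSO stock) for 16 h at 37C. CCF4-AM substrate added 2 h at room temperature; 460/530 nm emission ratio fitted upward versus DMSO.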
SMILES,outcome,AC50
CCOP(=O)(NC(C)C)Oc1ccc(SC)c(C)c1 (stereo not drawn),inactive,–
COc1cc(OC)nc(Sc2cccc(Cl)c2C(=O)O)n1,inactive,–
CCOP(=S)(OCC)Oc1ccc2c(C)c(Cl)c(=O)oc2c1,inactive,–
CC(=NC#N)N(C)Cc1ccc(Cl)nc1,inactive,–
CN(C)NC(=O)CCC(=O)O,inactive,–
FC(F)C(F)(F)OCC(Cn1cncn1)c1ccc(Cl)cc1Cl (stereo not drawn),inactive,–
CCc1cccc(C)c1N(C(=O)CCl)C(C)COC (stereo not drawn),inactive,–
COP(=O)(OC)C(O)C(Cl)(Cl)Cl (stereo not drawn),inactive,–
CC(C)=CC1C(C(=O)OCN2C(=O)C3=C(CCCC3)C2=O)C1(C)C (stereo not drawn),inactive,–
CC(C)N(C(=O)SCC(Cl)=C(Cl)Cl)C(C)C,inactive,–
CCC(=O)Nc1ccc(Cl)c(Cl)c1,inactive,–
COc1cccc(C(=O)NN(C(=O)c2cc(C)cc(C)c2)C(C)(C)C)c1C,inactive,–
S=C1NCCN1,inactive,–
CCOP(=S)(OCC)Oc1cc(C)nc(C(C)C)n1,inactive,–
CCCCSP(=O)(SCCCC)SCCCC,inactive,–
CCOP(=S)(OCC)SCCSCC,inactive,–
C#CCC1=C(C)C(OC(=O)C2C(C=C(C)C)C2(C)C)CC1=O (stereo not drawn),inactive,–

SMILES,outcome,AC50
CCOC(=O)CC(SP(=O)(OC)OC)C(=O)OCC (stereo not drawn),inactive,–
CON=C(C(=O)OC)c1ccccc1CON=C(C)c1cccc(C(F)(F)F)c1,–,1.65 µM (active)
Cc1cc(C2CC2)nc(Nc2ccccc2)n1,–,72.6 µM (active)
C[Si](Cn1cncn1)(c1ccc(F)cc1)c1ccc(F)cc1,inactive,55.6 µM (active)
CCC(CC)Nc1c([N+](=O)[O-])cc(C)c(C)c1[N+](=O)[O-],inactive,–
O=c1ccc(=O)[nH][nH]1,inactive,–
CCCSP(=O)(OCC)Oc1ccc(Br)cc1Cl (stereo not drawn),inactive,–
CC1(C(=O)Nc2ccc(O)c(Cl)c2Cl)CCCCC1,inactive,–
CNC(=O)ON=C(SC)C(=O)N(C)C,inactive,–
Nc1nc(N)nc(NC2CC2)n1,inactive,–
CSC1=N[C@@](C)(c2ccccc2)C(=O)N1Nc1ccccc1,inactive,–
CC[C@H](C)[C@H]1O[C@]2(C=C[C@@H]1C)C[C@@H]1C[C@@H](C/C=C(\C)[C@@H](O[C@H]3C[C@H](OC)[C@@H](O[C@H]4C[C@H](OC)[C@@H](NC)[C@H](C)O4)[C@H](C)O3)[C@@H](C)/C=C/C=C3\CO[C@@H]4[C@H](O)C(C)=C[C@@H](C(=O)O1)[C@]34O)O2,–,32.7 µM (active)
N#CSCSC#N,–,36.5 µM (active) and 18.1 µM (active)
COP(=O)(NC(C)=O)SC (stereo not drawn),inactive,–
CCCOCC(=Nc1ccc(Cl)cc1C(F)(F)F)n1ccnc1,–,46.2 µM (active)
C#CC(C)(C)NC(=O)c1cc(Cl)cc(Cl)c1,inactive,–

# Test system: not listed separately
# Test: Tanguay_ZF_120hpf_MORT_legacy: (Legacy) Oregon State University Tanguay Lab 120 Hour Post-fertilization zebrafish Assay for Mortality (AID 2283633);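 on AC50: fitted as increase in binary mortality versus DMSO negative control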
# In short: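 Brightfield scoring of embryo death (binary) at 24 and 120 hpf; static exposure 6–120 hpf, 28C, sealed and foil-covered. Pronase-dechorionated 5D wild-type larvae, single embryo per well. DMSO 0.64% v/v; trimethyltin chloride 5uM positive control.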
SMILES,outcome,AC50
CCOP(=O)(NC(C)C)Oc1ccc(SC)c(C)c1 (stereo not drawn),inactive,–
COc1cc(OC)nc(Sc2cccc(Cl)c2C(=O)O)n1,inactive,–
CCOP(=S)(OCC)Oc1ccc2c(C)c(Cl)c(=O)oc2c1,inactive,–
CC(=NC#N)N(C)Cc1ccc(Cl)nc1,inactive,–
CN(C)NC(=O)CCC(=O)O,inactive,–
FC(F)C(F)(F)OCC(Cn1cncn1)c1ccc(Cl)cc1Cl (stereo not drawn),inactive,–
CCc1cccc(C)c1N(C(=O)CCl)C(C)COC (stereo not drawn),inactive,–
COP(=O)(OC)C(O)C(Cl)(Cl)Cl (stereo not drawn),inactive,–
CC(C)=CC1C(C(=O)OCN2C(=O)C3=C(CCCC3)C2=O)C1(C)C (stereo not drawn),inactive,–
CC(C)N(C(=O)SCC(Cl)=C(Cl)Cl)C(C)C,inactive,–
CCCCOC(=O)c1ccccc1C(=O)O,inactive,–
CCC(=O)Nc1ccc(Cl)c(Cl)c1,inactive,–
COc1cccc(C(=O)NN(C(=O)c2cc(C)cc(C)c2)C(C)(C)C)c1C,inactive,–
CCOP(=S)(OCC)Oc1cc(C)nc(C(C)C)n1,inactive,–
CCCCSP(=O)(SCCCC)SCCCC,inactive,–
CCOP(=S)(OCC)SCCSCC,inactive,–
C#CCC1=C(C)C(OC(=O)C2C(C=C(C)C)C2(C)C)CC1=O (stereo not drawn),inactive,–

SMILES,outcome,AC50
CCOC(=O)CC(SP(=O)(OC)OC)C(=O)OCC (stereo not drawn),inactive,–
CON=C(C(=O)OC)c1ccccc1CON=C(C)c1cccc(C(F)(F)F)c1,inactive,–
CCOP(=S)(OCC)Oc1ccc([N+](=O)[O-])cc1,inactive,–
Cc1cc(C2CC2)nc(Nc2ccccc2)n1,inactive,–
C[Si](Cn1cncn1)(c1ccc(F)cc1)c1ccc(F)cc1,inactive,–
CCC(CC)Nc1c([N+](=O)[O-])cc(C)c(C)c1[N+](=O)[O-],inactive,–
O=c1ccc(=O)[nH][nH]1,inactive,–
CCCSP(=O)(OCC)Oc1ccc(Br)cc1Cl (stereo not drawn),inactive,–
CC1(C(=O)Nc2ccc(O)c(Cl)c2Cl)CCCCC1,inactive,–
CNC(=O)ON=C(SC)C(=O)N(C)C,inactive,–
Nc1nc(N)nc(NC2CC2)n1,inactive,–
CSC1=N[C@@](C)(c2ccccc2)C(=O)N1Nc1ccccc1,–,12.6 µM (active)
CC[C@H](C)[C@H]1O[C@]2(C=C[C@@H]1C)C[C@@H]1C[C@@H](C/C=C(\C)[C@@H](O[C@H]3C[C@H](OC)[C@@H](O[C@H]4C[C@H](OC)[C@@H](NC)[C@H](C)O4)[C@H](C)O3)[C@@H](C)/C=C/C=C3\CO[C@@H]4[C@H](O)C(C)=C[C@@H](C(=O)O1)[C@]34O)O2,–,5.52 µM (active)
N#CSCSC#N,–,34.6 µM (active)
COP(=O)(NC(C)=O)SC (stereo not drawn),inactive,–
CCCOCC(=Nc1ccc(Cl)cc1C(F)(F)F)n1ccnc1,inactive,–
C#CC(C)(C)NC(=O)c1cc(Cl)cc(Cl)c1,inactive,–
